Source: the supplement of paper PMC3545927
Some of the results follow. How many sequences the whole screen found active is unknown.

Molecular target: furin, P09958
Assay: furin cleavage Z-score vs untreated control; higher = more cleavage, active = 3.5 or more, inactive = 1 or less, 8 variable residues between constant flanks
Procedure, shortened: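 Reactions of 0.01 ml ran for 7.5, 15 or 30 min in 50 mM HEPES pH 7.5 with CaCl2 and NaCl, at 1:10 enzyme:substrate. In them, purified furin acted on bead-held 8-mer peptides fused to a cDNA oligonucleotide. The cleavage Z-score was obtained by lowess-adjusting log sequencing counts of released DNA against furin-free reactions and scaling by median absolute deviation.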

furin, P09958, sequence (P09958 whole entry): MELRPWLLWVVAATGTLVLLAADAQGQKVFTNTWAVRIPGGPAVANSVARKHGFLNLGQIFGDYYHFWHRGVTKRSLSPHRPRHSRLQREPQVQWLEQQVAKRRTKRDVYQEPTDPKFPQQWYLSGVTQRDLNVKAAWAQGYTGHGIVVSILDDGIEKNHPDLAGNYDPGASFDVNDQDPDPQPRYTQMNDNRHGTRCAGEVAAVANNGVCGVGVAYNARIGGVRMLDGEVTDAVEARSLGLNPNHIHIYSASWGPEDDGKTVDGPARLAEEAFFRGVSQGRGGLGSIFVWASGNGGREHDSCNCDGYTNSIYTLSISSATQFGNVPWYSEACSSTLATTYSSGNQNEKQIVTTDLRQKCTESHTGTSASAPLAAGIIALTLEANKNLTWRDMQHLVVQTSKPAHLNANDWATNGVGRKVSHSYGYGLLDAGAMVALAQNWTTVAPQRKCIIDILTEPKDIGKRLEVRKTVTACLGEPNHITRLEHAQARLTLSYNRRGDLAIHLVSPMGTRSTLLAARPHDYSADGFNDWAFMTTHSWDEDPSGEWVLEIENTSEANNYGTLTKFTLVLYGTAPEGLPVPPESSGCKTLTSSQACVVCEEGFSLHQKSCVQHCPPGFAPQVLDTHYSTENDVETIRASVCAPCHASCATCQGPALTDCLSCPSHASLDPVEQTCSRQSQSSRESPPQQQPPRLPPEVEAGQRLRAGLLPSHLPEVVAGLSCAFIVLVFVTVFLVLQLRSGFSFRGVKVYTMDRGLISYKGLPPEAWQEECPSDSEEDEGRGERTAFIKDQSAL

Sequence	furin cleavage Z-score (7.5 min)	furin cleavage Z-score (15 min)	furin cleavage Z-score (30 min)
CAKMIGGHYVAGNASASA [HC624]	-0.495 (inactive)	-0.0648 (inactive)	-0.0572 (inactive)
CACGSVFLVGAGNASASA [HC301]	-1.62 (inactive)	-1.91 (inactive)	-1.35 (inactive)
CAEVVTSTWIAGNASASA [HC2244]	0.57 (inactive)	0.293 (inactive)	0.802 (inactive)
CAEQPCHRPSAGNASASA [HC2342]	-1.24 (inactive)	2.02	-0.236 (inactive)
CAEREISVPAAGNASASA [HC1293]	-0.452 (inactive)	-1.55 (inactive)	-0.526 (inactive)
CAGQLDLSGWAGNASASA [HC1642]	-0.176 (inactive)	0.869 (inactive)	0.13 (inactive)
CARRRRNKRYAGNASASA [FS-1403]	12.8 (active)	14.4 (active)	10.6 (active)
CALRRRRKRYAGNASASA [FS-944]	11.8 (active)	14.5 (active)	10.2 (active)
CAEETTPCSGAGNASASA [HC1972]	-1.3 (inactive)	-1.71 (inactive)	-0.823 (inactive)
CATTPCSRSWAGNASASA [HC1893]	0.791 (inactive)	0.627 (inactive)	-0.432 (inactive)
CAPLRDWAHNAGNASASA [HC638]	0.639 (inactive)	0.256 (inactive)	0.786 (inactive)
CASTPCSAHTAGNASASA [HC2578]	-0.678 (inactive)	-2.17 (inactive)	0.0661 (inactive)
CAFFCFAWYLAGNASASA [HC546]	-1.2 (inactive)	-0.615 (inactive)	-0.815 (inactive)
CARKVRDKISAGNASASA [FS-1961]	-0.364 (inactive)	-1.5 (inactive)	1.37
CARKIRIKGIAGNASASA [FS-2558]	0.0544 (inactive)	-0.85 (inactive)	-1.75 (inactive)
CARHSRKKRLAGNASASA [FS-1259]	8.52 (active)	11.2 (active)	9.02 (active)
CARKMRPARLAGNASASA [FS-1260]	3.41	4.23 (active)	4.92 (active)
CARKMRLGDAAGNASASA [FS-1728]	0.749 (inactive)	0.395 (inactive)	-0.759 (inactive)
CARHSRQVLLAGNASASA [FS-2947]	0.717 (inactive)	2.58	2.14
CARKVREAYLAGNASASA [FS-2427]	5.91 (active)	6.8 (active)	7.91 (active)
CARHSRSQGAAGNASASA [FS-2948]	-0.651 (inactive)	0.879 (inactive)	-0.497 (inactive)
CARKIRKKRLAGNASASA [FS-84]	9.24 (active)	9.01 (active)	7.01 (active)
CAELIEANLLAGNASASA [HC1273]	-1.11 (inactive)	-1.92 (inactive)	0.0877 (inactive)
CARYSRSSAAAGNASASA [FS-1811]	1.3	1.43	0.767 (inactive)
CARAARSLLQAGNASASA [FS-1679]	1.57	0.802 (inactive)	5.01 (active)
CARVVRELLQAGNASASA [FS-1805]	5.28 (active)	8.9 (active)	7.51 (active)
CARWGRFLLQAGNASASA [FS-3128]	0.358 (inactive)	1.41	0.253 (inactive)
CAWLAGLFYHAGNASASA [HC379]	-1.56 (inactive)	-0.299 (inactive)	-1.72 (inactive)
